Among the data in PubChem BioAssay (NCI) are growth values, retold here.

About 83,000 compounds went through this panel and 20% of them were active in at least one assay; those are over-represented in the sample as a whole.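 For each line, cells grew in 96-well plates with the test compound present at a single concentration for 48 hours.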 Active and inactive are the calls of the source. How the source made its calls: active means growth percent below 10; inactive means the rest.

The test has as its system HL-60(TB) leukemia. Nature of the test: NCI-60 one-dose screen, 48 h (100 = growth as untreated, 0 = no growth, -100 = all killed). To be noted: 10 µM unless noted.
On to `Cc1nc2ccc(C(=O)NCc3cc(C(=O)O)c(C)o3)cc2nc1C`, for which the growth was 103% (inactive). In the case of `COc1ccc(C2NN=C3c4ccccc4CCC32)cc1` (stereo not given), the growth is 40.7% (inactive).

As for `Nc1nc(Cl)c2c(ncn2Cc2ccc(CCl)cc2)n1`, the growth is 90.5% (inactive).

Take `Cc1ccnc(Nc2nc3ccccc3[nH]2)n1`: the growth is 87% (inactive).

Take `Oc1ccc(Cc2ccc(O)c(C3CC(c4ccc(Cl)cc4)=NN3)c2)cc1C1CC(c2ccc(Cl)cc2)=NN1` (stereo not given): the growth is -23.6% (active). The same measure for `CCN(CC)CC(=O)Nc1cccc(C(=O)OC(C)C)c1`: 93% (inactive); for `N#Cc1c(NN)n(C2OC(CO)C(O)C2O)c2ncnc(N)c12` (stereo not given): -52.1% (active). On to `COc1cc(OC)cc(-c2ccc(-c3ccc(C(=N)N)cc3)s2)c1`, for which the growth is -57.8% (active). The same measure for `Cc1cc(O)cc(-c2nn(C)cc2-c2cc(N3CCOCC3)nc(-c3cccnc3)n2)c1`: 14.8% (inactive); for `Clc1cc(Cl)c(Cl)c(-c2nnc(SCc3ccncc3Br)o2)c1`: 88.8% (inactive); for `CCc1nc(C)cn1C(=O)OCc1nc2nc(Cl)nc(N3CCOCC3)c2[nH]1`: -23.1% (active).

For the compound `CNC(=O)c1cc(Oc2ccc3nc(Nc4cc(Cl)cc(Cl)c4)ccc3c2)ccn1`, the growth is 47.6% (inactive). Then `COc1cc2cc(Oc3ccc(NC(=O)c4ccc(Cl)c(C(F)(F)F)c4)cc3)c(C)nc2cc1OC`, with 17.4% (inactive).

As to `NC(=NCCCC1(c2ccccc2)CCCC1)Nc1ccc(Cl)cc1`, the growth was 77.2% (inactive).

Regarding `O=[N+]([O-])c1ccc(-c2cn(-c3ccccc3)c(-c3ccccc3)n2)cc1`, the growth is 87% (inactive). As for `COc1ccc(C(=O)c2cc(C)c(OC)c(C)c2)c(OC)c1OC(=O)C(Cl)Cl`, the growth is -35.7% (active).

For `COc1cc(-c2nn(-c3cccc(NC(=O)CCNc4ccc(N5CCOCC5)cc4)c3)cc2-c2ccncc2)ccc1Cl`, the growth is 8.36% (active). Then `C[C@@H]1O[C@@H](O[C@@H]2C[C@H](c3ccc4c(c3O)C(=O)C3=C(C4=O)[C@@]4(O)C(=O)C[C@](C)(O)C[C@@]4(O)C=C3)O[C@H](C)[C@H]2O)C[C@H](O)[C@@H]1O`, with 99.5% (inactive).

For the compound `CCOC(=O)c1ccccc1NC(c1ccccc1)c1ccc2cccnc2c1O` (stereo not given), the growth was 3.54% (active). The same measure for `CN(C)CCOc1ccc(-c2nc3sccn3c2-c2ccnc(S(C)(=O)=O)n2)cc1`: 97.1% (inactive); for `N#Cc1c(N)nc2c(c1N)C(c1ccc(Cl)cc1)C1=C(CCCC1=O)N2c1sc2c(c1C#N)CCCC2` (stereo not given): 89.2% (inactive). With `O=C(/C=C/c1cccc(Cl)c1Cl)Nc1ncc(Cc2ccccc2Cl)s1`, the growth was -3.06% (active). Then `Oc1ccccc1-c1nnc(CNc2ccc(Cl)cc2)o1`, with 4.56% (active); and `Cc1ccc(Nc2ncnc3c2sc2ncccc23)cc1`, with 71.2% (inactive); and `COc1cc(C(=O)c2c(-c3ccccc3)oc3ccccc23)cc(OC)c1O`, with 5.07% (active). Regarding `COc1cc(Cn2ncc3ccc(NC(=O)c4cc5ccccc5oc4=N)cc32)cc(OC)c1OC`, the growth was 64.8% (inactive). The same measure for `COc1cc(F)c(-c2nc3c(C)cccc3n2Cc2c(F)cccc2F)c(F)c1`: 78.8% (inactive); for `COc1ccccc1C1=C(Br)C(=O)c2nc(C)ccc2C1=O`: 44.4% (inactive); for `O=C(O)c1c([N+](=O)[O-])cnc2ccccc12`: 92.4% (inactive). Take `Cn1c2ccc(Br)cc2c2c3c(c4c5ccccc5[nH]c4c21)C(=O)N(O)C3=O`: the growth was -58.6% (active). Then `Nc1ncc(-c2ccc3ncnc(Nc4ccc(F)c(Cl)c4)c3c2)cn1`, with 103% (inactive); and `COC(=O)c1c(C)nc(C)c2c1C(=O)C(Br)=C(NCCN1CCOCC1)C2=O`, with 61.9% (inactive).

For `CSc1ccc(-c2cc(-c3ccc(NC(=O)CCCN4CCCC4)cc3)nc(-c3ccc(NC(=O)CCCN4CCCC4)cc3)c2)cc1`, the growth was 60.8% (inactive).

Consider `CC(C)CCC[C@@H](C)[C@H]1CCC2C3=CCC4C(=O)C=CC(=O)C4C3CC[C@@]21C` (stereo not given in full), for which the growth was -5.46% (active). As for `O=c1c2ccccc2sc2c(NCCN3CCOCC3)nc3ccccc3c12`, the growth was 75.9% (inactive). The same measure for `Cc1ccc(-c2ccc(/C=C(\C#N)c3nc(-c4ccco4)cs3)o2)cc1`: 101% (inactive); for `CCNCCNc1c(C)c(-c2ccc(C(F)(F)F)cc2)c(C#N)c2nc3ccccc3n12`: 74% (inactive).

As to `O=C(C[Si](CC(=O)c1cccc(C(F)(F)F)c1)CC(=O)c1cccc(C(F)(F)F)c1)c1cccc(C(F)(F)F)c1`, the growth is -40.8% (active).

For `O=c1c2c(=NCCN3CCCC3)cc3c(=O)n(CCCN4CCOCC4)c(=O)c4ccc(c(O)n1CCCN1CCOCC1)c2c4-3`, the growth was -34.7% (active). Take `Oc1ccc(Cl)cc1C(c1cc(Cl)ccc1O)C(Cl)(Cl)Cl`: the growth is 69% (inactive).
